Results: PubChem BioAssay (Tox21)
Records with an inconclusive call do not appear. A call without a number means that no potency is given here. Calls of active or inactive are those of the source. Calls come from the whole dose curve; as a rule, active = well fitted cell-killing curve with a large enough effect in the repeat runs; inconclusive = weak or mixed curves, or effect the other way; inactive = flat fitted curve, though single readings scatter.

assay: qHTS RealTime-Glo MT Cell Viability Assay in HepG2 cells - 0 hour (AID 1224889); conditions: RealTime-Glo luminescence; series mostly up to 76.8 µM; note: nearly all actives have a fitted effect of over 50% in size
Source text: U.S. Tox21 Program National Center for Advancing Translational Sciences [NCATS] NIH Chemical Genomics Center [NCGC] U.S. Environmental Protection Agency [EPA] National Institutes of Environmental Health Sciences [NIEHS] National Toxicology Program [NTP] U.S. Food and Drug Administration [FDA] Tox21 Assay Overview: Measure of cell viability is critical in the cell-base assay. Analysis of cell viability is necessary for the characterization of cell responses to cytotoxic drugs and environmental stress. A RealTime-Glo MT Cell Viability Assay to monitor cell viability in real time of continues cell culture during 40 hours of compound treatment was used to screen Tox21 10K library compounds in HepG2 cells. The RealTime-Glo MT Cell Viability Assay is a nonlytic, homogeneous, bioluminescent method to measure cell viability in real time using a simple, plate-based method. The assay involves adding NanoLuc luciferase and a cell-permeant prosubstrate to cells in culture. Viable cells reduce the proprietary prosubstrate to generate a substrate for NanoLuc luciferase. This substrate diffuses from cells into the surrounding culture medium, where it is rapidly used by the NanoLuc Enzyme to produce a luminescent signal. The signal correlates with the number of viable cells, making the assay well suited for cytotoxicity studies.
Tox21 Assay Protocol Summary: The mixture of HepG2 cell suspension and reagents were dispensed at 600cells/6 ul/well in 1536-well tissue culture treated black solid bottom plates using a Multidrop dispenser. After the assay plates were incubated at a 37 C/5% CO2 incubator for 5 hours, 23 nL of compounds dissolved in DMSO, positive and negative controls was transferred to the assay plate by a pintool work station. The plates were incubated at 37 C for 40 hours. The luminescence intensity were measured at 0h, 8h, 16h, 24h, 32h and 40h time points using ViewLux plate reader during compound treatment.

| SMILES | Potency |
| --- | --- |
| Cc1cc(=O)[nH]c(C(C)C)n1 | inactive |
| O=C(O)c1ccc([N+](=O)[O-])cc1 | inactive |
| O=C(Oc1ccccc1)c1ccc(O)cc1 | inactive |
| Oc1ccc2ccccc2c1 | inactive |
| Nc1nc2ncc(CNc3ccc(C(=O)N[C@@H](CCC(=O)O)C(=O)O)cc3)nc2c(=O)[nH]1 | inactive |
| CC(C)NCC(O)COc1cccc2ccccc12 (stereo not given) | inactive |
| CCCCCCCCCCCCN | inactive |
| C=CC(=O)OCCCCCCCC(C)C | inactive |
| CCc1ccc(O)cc1 | inactive |
| C/C=C(C)/C=C/C=C(C)C | inactive |
| COC(=O)c1ccc(C(=O)OC)cc1 | inactive |
| CCC(=O)O | inactive |
| O=[N+]([O-])c1cccc(Cl)c1 | inactive |
| Oc1ccc2ccccc2c1N=Nc1ccccc1 | inactive |
| COCC(C)O (stereo not given) | inactive |
| CCCCCC/C=C/CCCCCCCC(=O)O | inactive |
| CC(=O)CCc1ccccc1 | inactive |
| NS(=O)(=O)c1cc2c(cc1Cl)NC=NS2(=O)=O | inactive |
| O=C(c1cc(O)c(O)c(O)c1)c1ccc(O)c(O)c1O | inactive |
| CN(C)c1cccc(O)c1 | inactive |

| SMILES | Potency |
| --- | --- |
| Cc1ccc(C)c(C)c1 | inactive |
| OC[C@@H](O)[C@@H](O)[C@H](O)[C@@H](O)CO | inactive |
| O=C1O[C@H](CO)[C@@H](O)[C@H](O)[C@H]1O | inactive |
| O=c1c(-c2ccc(O)cc2)coc2cc(O)ccc12 | inactive |
| Cc1ccc(N)c(S(=O)(=O)O)c1 | inactive |
| ClC1=C(Cl)C(Cl)(Cl)C(Cl)=C1Cl | inactive |
| Clc1ccc(Cl)c(Cl)c1Cl | inactive |
| Oc1ccc(OCc2ccccc2)cc1 | inactive |
| CC(C)(C)C1CCC(O)CC1 (stereo not given) | inactive |
| NC(=O)/N=N/C(N)=O | inactive |
| CCCCCCCCCC(=O)O | inactive |
| CCOC(=O)C1OC1c1ccccc1 (stereo not given) | inactive |
| c1ccc2ccccc2c1 | inactive |
| CCCCCCOC(C)=O | inactive |
| O=C(Cl)c1c(Cl)c(Cl)c(C(=O)Cl)c(Cl)c1Cl | inactive |
| C[C@@H]1O[C@@H](OC[C@H]2O[C@@H](Oc3c(-c4ccc(O)c(O)c4)oc4cc(O)cc(O)c4c3=O)[C@H](O)[C@@H](O)[C@@H]2O)[C@H](O)[C@H](O)[C@H]1O | inactive |
| CC1=CC[C@H]2C[C@@H]1C2(C)C | inactive |
| CCCCOCCOCCOC(=O)CCCCC(=O)OCCOCCOCCCC | inactive |
| CN(C)c1ccc(C(=N)c2ccc(N(C)C)cc2)cc1 | inactive |
| OCC1CCCO1 (stereo not given) | inactive |
